PubChem BioAssay AID488969 (Vanderbilt High Throughput Screening Facility, 2010)
Over roughly 110,000 compounds, “z-score” has its median near -0.1; the highest 2% begin near 2. The full list was thinned out, with the highest values kept by preference. Calls of active or inactive are those of the source.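 The calls were made as follows: active = z-score in the third read window above 3 or below -3; inactive = the rest.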

biological target: Metabotropic glutamate receptor 8 (Rattus norvegicus) (UniProt P70579); assay: rat mGluR8 modulators via GIRK flux, primary screen, cell-based, thallium flux, HTS (AID 488969); conditions: HEK293 rat mGluR8, GIRK (G protein-gated inwardly rectifying potassium channel) thallium flux, FluoZin2; at 10 µM; stronger effect = higher value; submaximal glutamate (EC20) added with thallium
Sequence (P70579 whole entry, looked up): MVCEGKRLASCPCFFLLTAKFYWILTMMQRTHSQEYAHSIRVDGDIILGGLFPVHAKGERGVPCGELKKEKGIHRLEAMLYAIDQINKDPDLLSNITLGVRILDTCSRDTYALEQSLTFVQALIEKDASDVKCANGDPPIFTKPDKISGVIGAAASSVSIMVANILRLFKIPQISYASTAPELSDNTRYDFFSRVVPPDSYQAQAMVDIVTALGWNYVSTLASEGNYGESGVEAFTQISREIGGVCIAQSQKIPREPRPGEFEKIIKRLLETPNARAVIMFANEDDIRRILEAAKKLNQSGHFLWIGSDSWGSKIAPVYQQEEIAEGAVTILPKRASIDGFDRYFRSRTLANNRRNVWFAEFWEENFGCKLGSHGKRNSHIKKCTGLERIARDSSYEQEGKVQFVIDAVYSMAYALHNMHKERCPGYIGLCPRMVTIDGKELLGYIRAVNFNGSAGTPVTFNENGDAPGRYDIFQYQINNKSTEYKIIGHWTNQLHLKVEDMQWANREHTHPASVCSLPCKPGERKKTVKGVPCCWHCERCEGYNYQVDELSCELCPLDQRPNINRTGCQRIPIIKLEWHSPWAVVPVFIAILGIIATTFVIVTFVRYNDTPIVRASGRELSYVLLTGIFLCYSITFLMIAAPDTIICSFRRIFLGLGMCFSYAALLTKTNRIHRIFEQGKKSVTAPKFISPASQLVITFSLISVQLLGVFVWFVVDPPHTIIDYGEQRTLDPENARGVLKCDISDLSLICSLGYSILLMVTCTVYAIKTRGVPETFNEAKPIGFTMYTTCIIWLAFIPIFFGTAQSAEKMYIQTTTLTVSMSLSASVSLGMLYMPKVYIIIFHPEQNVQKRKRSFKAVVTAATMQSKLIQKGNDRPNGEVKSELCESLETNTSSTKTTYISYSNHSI

Structure (SMILES) | z-score
CCn1c(-c2csc3ccccc23)n[nH]c1=S | -0.273
O=C1Nc2ccccc2C12OCCO2 | -0.0845
O=C(NCCO)NC(=S)c1ccccc1 | -0.169
CCCOc1ccc(N2C(=O)CC(SC(=NC)Nc3ccc(F)cc3)C2=O)cc1 (stereo not drawn) | -0.0553
CCOC(=O)C1=C(c2ccccc2)OC(N)=C(C#N)C1C1CCCCC1 (stereo not drawn) | -0.435
O=C(Nc1ccccc1)Nc1nccs1 | 1.3
COc1ccc(-c2cc(C(=O)OCC(=O)N3CCCC3)c3ccccc3n2)cc1 | -0.231
S=c1[nH]nc(-c2cc(-c3ccco3)[nH]n2)n1-c1ccccc1 | -0.141
Cc1ccc(C)n1-c1ccc(C(=O)NN)cc1 | 2.5
Cc1ccc(Cl)c(OCC(=O)Nc2sc(C)c(C)c2C#N)c1 | 0.877
CCC(C)n1c(-c2ccco2)nc2nc3ccccc3nc21 (stereo not drawn) | -1.06
CC1CCCN(c2nc(-c3cccnc3)nc3scc(-c4ccccc4)c23)C1 (stereo not drawn) | -0.0274
COc1cc(C(=O)Nc2ccc3c(c2)OCCO3)ccc1OC(C)C | 2.41
COC(=O)c1ccc(CSc2n[nH]c(C)n2)o1 | -0.0591
Cc1[nH]n2c(=O)c3c(nc2c1-c1ccccc1)CCC3 | -1.66
CC(=O)c1ccc(NC2OC(C)C(O)C(O)C2O)cc1 (stereo not drawn) | 0.292
CC1CCN(c2ncccc2C(=O)O)CC1 | 4.14 (active)
CC(=O)N1CCC2(CC1)C(C#N)=C(N)OC1=C2C(=O)CC(C)(C)C1 | 0.05
Cc1cc([N+](=O)[O-])cc(C)c1OCC(=O)N/N=C/c1ccc(OC(=O)c2ccccc2Br)cc1 | 2.41
Cc1csc(NC(=O)CSCC(=O)Nc2ccccc2)n1 | 0.462

Structure (SMILES) | z-score
Cc1cc(C)c2nc(NC(=O)C3CCCO3)sc2c1 (stereo not drawn) | 0.217
Cc1ccccc1NC(=O)C(=O)NC(C)CCc1ccccc1 (stereo not drawn) | 7.37 (active)
Cc1cccc(NC(=O)NC(C)CCc2ccccc2)c1 (stereo not drawn) | 4.17 (active)
Cc1ccc(CN=C2Nc3ccccc3CS2)cc1 | -0.225
COC(=O)c1sccc1-c1ccc(/C=N/OCc2c(Cl)cccc2Cl)o1 | -0.187
Cc1cccc(CN(CC(=O)N/N=C/c2ccco2)S(=O)(=O)c2ccc(Cl)cc2)c1 | 0.848
Cc1c(C(=O)OCC(=O)N2CC(C)OC(C)C2)oc2ccc(Br)cc12 (stereo not drawn) | -0.32
Fc1cc(Br)ccc1NC(=S)Nc1ccccc1 | 0.843
CCc1nnc(NS(=O)(=O)c2ccc(N=Cc3c(C)[nH]n(-c4ccc(Cl)cc4)c3=O)cc2)s1 | -0.276
COc1ccc(N(CC(=O)Nc2ccccc2SC)S(C)(=O)=O)cc1OC | 0.573
CCOC(=O)c1cc2sccc2n1CC(=O)N1CCCC1 | -0.278
CCCCCCOC(=O)/C=C/c1c(C)[nH]c(=O)[nH]c1=O | -0.139
CCOc1c2ccc(C(=O)NCc3ccc4c(c3)OCO4)cc2nn1CCOC | -0.276
O=C(NC1CCCCC1)C(c1ccccc1)N(Cc1ccc2c(c1)OCO2)C(=O)c1cnsn1 (stereo not drawn) | 2.16
CCS(=O)(=O)Nc1ccc(-c2nnc(SCC(=O)c3ccc(NC(C)=O)c(OC)c3)o2)cc1 | 4.64 (active)
Cc1cccc(-c2nnn(Cc3nnc(NC(=O)c4ccccc4)s3)n2)c1 | -0.0603
CCCC(=O)Nc1c2c(nn1-c1ccc(OC)cc1)CS(=O)C2 (stereo not drawn) | -1.01
Cc1cccc(NC(=O)CSc2nnc([C@@H]3CCCN3C(=O)OC(C)(C)C)o2)c1C | 1.54
Cc1ccc(C(=O)N/N=c2\sc3ccccc3n2C)cc1 | 0.37
O=C(Nc1ccccc1Br)C1CCC(=O)N1Cc1ccccc1Cl (stereo not drawn) | 0.19

Structure (SMILES) | z-score
CC(NC(=O)COC(=O)/C=C/c1ccc([N+](=O)[O-])cc1)c1ccccc1 (stereo not drawn) | -0.366
O=C(NC1CCCCC1)C(c1ccc2ncccc2c1)N(Cc1ccc2c(c1)OCO2)C(=O)c1cccs1 (stereo not drawn) | 0.00177
CCOC(=O)c1c(NS(=O)(=O)Cc2ccccc2)sc2c1CCCC2 | 17.1 (active)
O=C(N/N=C1\CCc2ccccc21)c1ccccc1Cl | -0.225
COc1ccc(/C=C2\CCCc3c2nc2ccccc2c3C(=O)OCC(=O)c2c(N)n(C)c(=O)n(C)c2=O)cc1 | -0.224
COc1ccc2c(c1)c(=O)cc(-c1ccccc1)n2C | -0.0758
CN1CCN(C(=O)c2cc(-c3ccccc3)on2)CC1 | 0.0853
O=C(NNC(=O)c1sc2cccc(Cl)c2c1Cl)Nc1ccccc1 | -0.00877
Cc1sc(NC(=O)c2cc(-c3ccc(Cl)cc3)nc3ccccc23)c(C(N)=O)c1C | -0.126
CCC1(C)Cc2c(sc3[nH]c(=S)n(Cc4ccccc4)c(=O)c23)CO1 (stereo not drawn) | 8.14 (active)
O=C(NC(=S)NCCc1ccccc1)c1ccccc1 | 1.9
COC(=O)Nc1ccc([N+](=O)[O-])cc1OC | -0.117
COc1cc(NC(=O)C2CC2C)c(C(=O)O)cc1OC (stereo not drawn) | -0.191
CC1CCCN(c2nc3ccccc3nc2C(C#N)S(=O)(=O)c2cccs2)C1 (stereo not drawn) | -1.84
FC(F)Sc1ccc(NC(=S)NC2CCCCC2)cc1 | -0.326
CNC(=O)N1CCN(C(=O)NC)CC1 | -0.168
O=C(NCc1nc2ccccc2[nH]1)c1ccc(Cl)c(S(=O)(=O)N2CCCC2)c1 | -0.297
Cc1ccsc1C(=O)OCC(=O)N1CC(=O)Nc2ccccc21 | -0.081
